Assay results: PubChem BioAssay AID1159580 (chemical genetic matrix, 2015)
Out of some 5,500 compounds screened, about 2,000 (36%) were called active. Another 18% or so got no clear call; they are omitted. Rule as the data show it: active = normalized growth mostly below about 0.91 (no sharp cut-off); inconclusive = no clear call, values can overlap the other calls; inactive = mostly above about 0.92. The list shows a part of the results.

Assay: chemical genetic growth profiling, strain panel (AID 1159580);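 also: tested at 20 µM; growth read once vehicle control cultures reached saturation at 30 °C; 1 = growth at the plate median or of vehicle wells; lower values mean less growth of the strain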
Conditions: growth OD
[1] = S. cerevisiae deletion strains, locus YDL101C, strain DUN1, hits give low values
[2] = S. cerevisiae deletion strains, locus YHR030C, strain SLT2, hits give low values

Measured: normalized growth

O=S(=O)(NCc1ccc(F)cc1F)c1cccc(C(F)(F)F)c1
active: S. cerevisiae deletion strains, locus YDL134C, strain PPH21, hits give low values 0.894
inactive: S. cerevisiae deletion strains, locus YAL013W, strain DEP1, hits give low values 0.969 | S. cerevisiae deletion strains, locus YBR229C, strain ROT2, hits give low values 0.98 | S. cerevisiae deletion strains, locus YCL061C, strain MRC1, hits give low values 0.972 | [1] 0.985 | S. cerevisiae deletion strains, locus YDR150W, strain NUM1, hits give low values 0.911 | S. cerevisiae deletion strains, locus YEL061C, strain CIN8, hits give low values 0.988 | S. cerevisiae deletion strains, locus YGR078C, strain PAC10, hits give low values 0.976 | S. cerevisiae deletion strains, locus YGR229C, strain SMI1, hits give low values 0.98 | [2] 0.946 | S. cerevisiae deletion strains, locus YHR087W, strain rtc3, hits give low values 0.978 | S. cerevisiae deletion strains, locus YJL187C, strain SWE1, hits give low values 0.972 | S. cerevisiae deletion strains, locus YJR043C, strain POL32, hits give low values 0.984 | S. cerevisiae deletion strains, locus YJR075W, strain HOC1, hits give low values 0.947 | S. cerevisiae deletion strains, locus YKL190W, strain CNB1, hits give low values 0.977 | S. cerevisiae deletion strains, locus YLR039C, strain RIC1, hits give low values 0.884 | S. cerevisiae deletion strains, locus YLR058C, strain SHM2 (second series), hits give low values 0.979 | S. cerevisiae deletion strains, locus YLR085C, strain ARP6, hits give low values 0.954 | S. cerevisiae deletion strains, locus YLR262C, strain YPT6, hits give low values 0.844 | S. cerevisiae deletion strains, locus YML094W, strain GIM5, hits give low values 0.962 | S. cerevisiae deletion strains, locus YMR219W, strain ESC1, hits give low values 0.979 | S. cerevisiae deletion strains, locus YMR263W, strain SAP30, hits give low values 0.979 | S. cerevisiae deletion strains, locus YMR307W, strain GAS1, hits give low values 0.899 | S. cerevisiae deletion strains, locus YNL153C, strain GIM3, hits give low values 1.01 | S. cerevisiae deletion strains, locus YNL298W, strain CLA4 (second series), hits give low values 0.968 | S. cerevisiae deletion strains, locus YNL322C, strain KRE1, hits give low values 0.973 | S. cerevisiae deletion strains, locus YNR030W, strain Alg12, hits give low values 0.986 | S. cerevisiae deletion strains, locus YPL055C, strain LGE1, hits give low values 0.873 | S. cerevisiae deletion strains, locus YPL241C, strain CIN2, hits give low values 0.982 | S. cerevisiae deletion strains, locus YPR135W, strain CTF4, hits give low values 0.913 | S. cerevisiae strains, strain wild type, hits give low values 0.98

O=S(=O)(NCc1ccc(C(F)(F)F)cc1)c1cccc(C(F)(F)F)c1
active: S. cerevisiae deletion strains, locus YLR113W, strain HOG1, hits give low values 0.802
inactive: S. cerevisiae deletion strains, locus YAR019C, strain CDC15, hits give low values 0.985 | S. cerevisiae deletion strains, locus YBL105C, strain PKC1, hits give low values 0.986 | S. cerevisiae deletion strains, locus YBR135W, strain CKS1, hits give low values 0.982 | S. cerevisiae deletion strains, locus YBR136W, strain MEC1, hits give low values 0.985 | S. cerevisiae deletion strains, locus YBR160W, strain CDC28, hits give low values 0.988 | S. cerevisiae deletion strains, locus YDL017W, strain CDC7, hits give low values 0.989 | S. cerevisiae deletion strains, locus YDL028C, strain MPS1, hits give low values 0.98 | [1] 0.987 | S. cerevisiae deletion strains, locus YDL108W, strain KIN28, hits give low values 0.983 | S. cerevisiae deletion strains, locus YDL132W, strain cdc53, hits give low values 0.973 | S. cerevisiae deletion strains, locus YDL214C, strain PRR2, hits give low values 0.945 | S. cerevisiae deletion strains, locus YDR052C, strain DBF4, hits give low values 0.987 | S. cerevisiae deletion strains, locus YDR054C, strain cdc34, hits give low values 0.985 | S. cerevisiae deletion strains, locus YDR226W, strain ADK1, hits give low values 0.99 | S. cerevisiae deletion strains, locus YDR477W, strain SNF1, hits give low values 0.956 | S. cerevisiae deletion strains, locus YER123W, strain YCK3, hits give low values 0.908 | S. cerevisiae deletion strains, locus YER133W, strain GLC7, hits give low values 0.948 | S. cerevisiae deletion strains, locus YFL009W, strain cdc4, hits give low values 0.974 | S. cerevisiae deletion strains, locus YFL029C, strain CAK1, hits give low values 0.977 | S. cerevisiae deletion strains, locus YFR003C, strain YPI1, hits give low values 0.983 | S. cerevisiae deletion strains, locus YFR019W, strain FAB1, hits give low values 0.981 | S. cerevisiae deletion strains, locus YFR028C, strain CDC14, hits give low values 0.983 | S. cerevisiae deletion strains, locus YGR040W, strain KSS1, hits give low values 0.958 | S. cerevisiae deletion strains, locus YGR052W, strain FMP48, hits give low values 0.97 | S. cerevisiae deletion strains, locus YGR092W, strain DBF2, hits give low values 0.942 | [2] 0.883 | S. cerevisiae deletion strains, locus YHR079C, strain IRE1, hits give low values 0.886 | S. cerevisiae deletion strains, locus YHR082C, strain KSP1, hits give low values 1.04 | S. cerevisiae deletion strains, locus YHR205W, strain SCH9, hits give low values 0.943 | S. cerevisiae deletion strains, locus YIL147C, strain SLN1, hits give low values 0.984 | S. cerevisiae deletion strains, locus YJL095W, strain BCK1, hits give low values 0.869 | S. cerevisiae deletion strains, locus YJL128C, strain PBS2, hits give low values 0.917 | S. cerevisiae deletion strains, locus YJL157C, strain FAR1, hits give low values 0.954 | S. cerevisiae deletion strains, locus YJR016C, strain ILV3, hits give low values 0.984 | S. cerevisiae deletion strains, locus YJR066W, strain TOR1 (second series), hits give low values 0.922 | S. cerevisiae deletion strains, locus YJR066W, strain TOR1, hits give low values 1.02 | S. cerevisiae deletion strains, locus YKL048C, strain ELM1, hits give low values 0.976 | S. cerevisiae deletion strains, locus YKL067W, strain YNK1, hits give low values 0.96 | S. cerevisiae deletion strains, locus YKL101W, strain HSL1, hits give low values 0.936 | S. cerevisiae deletion strains, locus YKL193C, strain SDS22, hits give low values 0.983 | S. cerevisiae deletion strains, locus YKL203C, strain TOR2, hits give low values 1.01 | S. cerevisiae deletion strains, locus YLR133W, strain CKI1, hits give low values 0.976 | S. cerevisiae deletion strains, locus YLR403W, strain SFP1, hits give low values 0.971 | S. cerevisiae deletion strains, locus YML070W, strain DAK1, hits give low values 0.921 | S. cerevisiae deletion strains, locus YMR001C, strain CDC5, hits give low values 0.987 | S. cerevisiae deletion strains, locus YMR205C, strain PFK2 (second series), hits give low values 0.948 | S. cerevisiae deletion strains, locus YMR277W, strain FCP1, hits give low values 0.984 | S. cerevisiae deletion strains, locus YNL006W, strain LST8, hits give low values 0.98 | S. cerevisiae deletion strains, locus YNL020C, strain ARK1, hits give low values 0.964 | S. cerevisiae deletion strains, locus YNL161W, strain CBK1, hits give low values 0.985 | S. cerevisiae deletion strains, locus YNL183C, strain NPR1, hits give low values 1.04 | S. cerevisiae deletion strains, locus YNL207W, strain RIO2, hits give low values 0.987 | S. cerevisiae deletion strains, locus YNL222W, strain SSU72, hits give low values 0.983 | S. cerevisiae deletion strains, locus YNL307C, strain MCK1 (second series), hits give low values 0.954 | S. cerevisiae deletion strains, locus YOL078W, strain AVO1, hits give low values 0.987 | S. cerevisiae deletion strains, locus YOL136C, strain PFK27, hits give low values 0.916 | S. cerevisiae deletion strains, locus YOR061W, strain CKA2, hits give low values 0.987 | S. cerevisiae deletion strains, locus YOR119C, strain RIO1, hits give low values 1.02 | S. cerevisiae deletion strains, locus YOR231W, strain MKK1, hits give low values 0.952 | S. cerevisiae deletion strains, locus YOR329C, strain SCD5, hits give low values 0.987 | S. cerevisiae deletion strains, locus YPL031C, strain PHO85, hits give low values 0.95 | S. cerevisiae deletion strains, locus YPL153C, strain RAD53, hits give low values 0.937 | S. cerevisiae deletion strains, locus YPL204W, strain HRR25, hits give low values 0.918 | S. cerevisiae deletion strains, locus YPL209C, strain IPL1, hits give low values 0.986 | S. cerevisiae deletion strains, locus YPL256C, strain CLN2, hits give low values 0.885 | S. cerevisiae deletion strains, locus YPR025C, strain CCL1, hits give low values 0.981 | S. cerevisiae deletion strains, locus YPR106W, strain ISR1, hits give low values 0.979 | S. cerevisiae deletion strains, locus YPR111W, strain DBF20, hits give low values 0.97 | S. cerevisiae deletion strains, strain NNK1, hits give low values 0.984 | S. cerevisiae deletion strains, strain TSCII, hits give low values 0.995
